How the values were obtained:
Details in all cases: concentration: 1 μM, replicates: in singlicate; n = 1
EPHB6 = tested on: EPHB6
ERBB2 = tested on: ERBB2
ERBB3 = tested on: ERBB3
ERBB4 = tested on: ERBB4
ERK1 = tested on: T1, ERK1
T1 construct: gene MAPK3

ERK2 = tested on: T2, ERK2
T2 construct: gene MAPK1

ERK3 = tested on: T3, ERK3
T3 construct: gene MAPK6

ERK4 = tested on: T4, ERK4
T4 construct: gene MAPK4

ERK5 = tested on: T5, ERK5
T5 construct: gene MAPK7

ERK8 = tested on: T6, ERK8
T6 construct: gene MAPK15

ERN1 = tested on: ERN1
FAK = tested on: T7, FAK
T7 construct: gene PTK2

FER = tested on: FER
FES = tested on: FES
FGFR1 = tested on: FGFR1
FGFR2 = tested on: FGFR2
FGFR3 = tested on: FGFR3
FGFR4 = tested on: FGFR4
FGR = tested on: FGR
FLT1 = tested on: FLT1
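Further: KINOMEscan kinase panel screen.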

SMILES | %Inh (EPHB6) [%] | %Inh (ERBB2) [%] | %Inh (ERBB3) [%] | %Inh (ERBB4) [%] | %Inh (ERK1) [%] | %Inh (ERK2) [%] | %Inh (ERK3) [%] | %Inh (ERK4) [%] | %Inh (ERK5) [%] | %Inh (ERK8) [%] | %Inh (ERN1) [%] | %Inh (FAK) [%] | %Inh (FER) [%] | %Inh (FES) [%] | %Inh (FGFR1) [%] | %Inh (FGFR2) [%] | %Inh (FGFR3) [%] | %Inh (FGFR4) [%] | %Inh (FGR) [%] | %Inh (FLT1) [%]
CCCCCc1nc2c(N)ncnc2n1CCCCC [SKF-97255] | 6 | 4 | 0 | 0 | 0 | 0 | 0 | 0 | 0 | 29 | 13 | 0 | 13 | 0 | 11 | 0 | 0 | 0 | 7 | 0
CC(C)Oc1ccc2c(-c3ccnc(Nc4ccc(N5CCN(C)CC5)cc4)n3)cnn2n1 [GW696155] | 70 | 53 | 14 | 39 | 0 | 0 | 92.1 | 47 | 45 | 98 | 62 | 0 | 22 | 15 | 15 | 1 | 12 | 0 | 57 | 59
Nc1nccc(-c2c(-c3ccc(F)cc3)ncn2C2CCN(CC(F)(F)F)CC2)n1 [SB-236560] | 44 | 59 | 4 | 34 | 0 | 0 | 0 | 0 | 0 | 16 | 0 | 0 | 4 | 0 | 0 | 0 | 0 | 0 | 0 | 9
Cn1ccc2ncnc(Oc3ccc(NC(=O)Nc4ccncc4)c(Cl)c3)c21 | 0 | 15 | 0 | 0 | 0 | 0 | 5 | 0 | 0 | 1 | 0 | 0 | 0 | 0 | 0 | 0 | 0 | 0 | 5 | 0
O=c1cc(N2CCOCC2)nc2n(Cc3cccc(C(F)(F)F)c3)ccn12 [GSK2297543] | 0 | 16 | 0 | 5 | 0 | 0 | 0 | 12 | 0 | 0 | 6 | 0 | 34 | 0 | 11 | 0 | 19 | 1 | 17 | 17
CNc1ncnc2[nH]ncc12 [SKF-18355] | 0 | 17 | 22 | 4 | 0 | 0 | 0 | 0 | 0 | 14 | 33 | 0 | 30 | 0 | 0 | 0 | 5 | 0 | 0 | 0
Cc1ccc(NC(=O)c2ccnc(N3CCN(C)CC3)c2)cc1-c1ccc(C(=O)NCC2CC2)cc1 [GW775604] | 0 | 0 | 0 | 0 | 0 | 0 | 0 | 0 | 0 | 0 | 0 | 0 | 24 | 0 | 0 | 0 | 0 | 0 | 8 | 0
Nc1nc(-c2ccc3c(N)n[nH]c3c2)cc(N2CCCC2)n1 [GSK2227430] | 19 | 0 | 0 | 8 | 0 | 0 | 0 | 24 | 0 | 0 | 0 | 0 | 0 | 1 | 0 | 38 | 0 | 0 | 20 | 14
O=C1Cc2cc(Nc3nc(NCc4cccc(S(=O)(=O)C(F)(F)F)c4)ncc3C(F)(F)F)ccc2N1 | 0 | 6 | 9 | 4 | 0 | 9 | 31 | 25 | 0 | 0 | 0 | 0 | 0 | 7 | 0 | 1 | 5 | 0 | 0 | 0
NS(=O)(=O)CCc1cccc(Nc2nccc(-c3c(-c4cccc(NC(=O)c5c(F)cccc5F)c4)nn4ccccc34)n2)c1 [GSK336735] | 97.1 | 98.7 | 94 | 100 | 7 | 0 | 0 | 10 | 45 | 0 | 21 | 4 | 73 | 22 | 44 | 46 | 36 | 0 | 98.8 | 99.3
O=c1cc(N2CCOCC2)nc2n(Cc3cccc(Cl)c3Cl)c(C3CC3)nn12 [GSK2358994] | 33 | 0 | 9 | 0 | 0 | 11 | 0 | 0 | 0 | 13 | 0 | 0 | 3 | 15 | 0 | 1 | 0 | 0 | 9 | 6
NCC(NC(=O)c1cc(-c2cn[nH]c2)c(-c2ccnc3[nH]ccc23)s1)c1ccccc1.O=C(O)C(F)(F)F.O=C(O)C(F)(F)F (stereo not shown) [GSK1325775] | 12 | 32 | 0 | 10 | 0 | 0 | 20 | 9 | 0 | 51 | 29 | 57 | 0 | 0 | 20 | 0 | 0 | 0 | 0 | 0
Cc1cn2c(=O)cc(N3CCOCC3)nc2n1Cc1cccc(Cl)c1Cl [GSK2334006] | 0 | 20 | 0 | 33 | 0 | 13 | 21 | 0 | 0 | 24 | 0 | 0 | 33 | 8 | 1 | 26 | 18 | 1 | 51 | 34
Fc1ccc(-c2nn3c(OCC(F)(F)F)cccc3c2-c2ccncc2)cc1 [GW514784] | 0 | 59 | 29 | 37 | 0 | 0 | 6 | 9 | 0 | 0 | 0 | 0 | 13 | 7 | 0 | 0 | 0 | 0 | 18 | 35
O=c1cc(N2CCOCC2)nc2n(Cc3cccc(F)c3)ccn12 [GSK2297430] | 0 | 0 | 0 | 0 | 15 | 6 | 14 | 0 | 0 | 6 | 0 | 0 | 24 | 9 | 6 | 0 | 14 | 1 | 32 | 42
COc1ccc(Nc2nccc(N3CCC(NC(=O)Nc4cccc(C(C)=O)c4)C3)n2)cc1 (stereo not shown) [GSK1379731] | 0 | 14 | 0 | 5 | 0 | 0 | 7 | 0 | 0 | 25 | 0 | 0 | 12 | 1 | 3 | 0 | 2 | 30 | 20 | 33
O=c1cc(N2CCOCC2)nc2n(Cc3cccc4ccccc34)ccn12 [GSK2333389] | 12 | 0 | 0 | 0 | 3 | 0 | 0 | 25 | 0 | 43 | 10 | 1 | 1 | 0 | 4 | 0 | 7 | 0 | 9 | 30

From PMC5540273 (PLoS ONE, 2017)
